Screens from PubChem.
FBA Mtb inh = Mtb fructose-bisphosphate aldolase inhibition; P9WQA3; purified M. tuberculosis FBA, fluorescence read-out; inhibition, % at 1 µM; 360,000 tested, 2.3% active; AID 588726; in the data active means inhibition above about 27%
Target sequence (P9WQA3 whole entry, looked up): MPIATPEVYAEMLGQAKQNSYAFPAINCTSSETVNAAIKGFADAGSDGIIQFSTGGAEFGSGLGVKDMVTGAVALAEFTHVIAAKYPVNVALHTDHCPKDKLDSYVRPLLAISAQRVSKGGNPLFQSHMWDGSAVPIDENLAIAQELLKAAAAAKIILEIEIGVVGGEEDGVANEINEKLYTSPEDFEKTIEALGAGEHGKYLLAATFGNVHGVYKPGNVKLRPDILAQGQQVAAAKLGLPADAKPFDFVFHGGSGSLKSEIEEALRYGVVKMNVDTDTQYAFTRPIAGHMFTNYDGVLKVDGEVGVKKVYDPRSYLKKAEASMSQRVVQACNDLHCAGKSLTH
FadD28 FP inh = M. tuberculosis FadD28 bisubstrate binding inhibition | inhibition, % at 12.5 µM | 360,000 tested, 0.22% active | FadD28 bisubstrate probe binding, fluorescence polarization; in the data active means inhibition above about 8.5%, passing the limit was not always enough
GDH-TPI counter = counter-screen for M. tuberculosis FBA inhibitors: GDH-TPI coupled enzymes; GDH-TPI coupled enzyme counterscreen, NADH absorbance; inhibition, % at 4.8 µM; 360,000 tested, 1.2% active; in the data active means inhibition above about 30%
SARS 3CLpro inh = SARS-CoV 3CLpro protease inhibition. inhibition, % at 6 µM. AID 1706. P0C6X7. 290,000 tested, 0.14% active. recombinant SARS-CoV 3CLpro, quenched FRET peptide cleavage; in the data active means inhibition above about 12%
BioA inh = blocks M. tuberculosis BioA enzyme activity | purified M. tuberculosis BioA enzyme, plate reader | inhibition, % at 9.99 µM | 360,000 tested, 0.096% active | AID 602481; in the data active means inhibition above about 40%
Numbers stand for hits; - = inactive; . = no result shown; + = active, no number. Compounds with a hit are over-represented: about 3.1% of the library has one in this group of screens.

SMILES	FBA Mtb inh	FadD28 FP inh	GDH-TPI counter	SARS 3CLpro inh	BioA inh
CO[C@H]1CN(C)C(=O)c2cc(NC(=O)NC(C)C)ccc2OC[C@H](C)N(CC2CC2)C[C@H]1C	.	.	.	.	-
COc1ccccc1/C=C/C=N/NC(=O)c1ccncc1	-	-	44	-	.
C(=N\Nc1nc2ccccc2[nH]1)/c1ccc2ncccc2c1	-	-	33	-	-
COc1ccccc1-n1c(N)c(C(=O)NCC2CCCO2)c2nc3ccccc3nc21 (configuration not stated)	113.2	-	-	-	-
C[C@@H]1CCCCO[C@H](CN(C)S(=O)(=O)c2ccccc2)[C@@H](C)CN([C@H](C)CO)C(=O)c2cc(N(C)C)ccc2O1	.	.	.	.	-
COCCn1c(C)cc2c(c1=O)C(c1ccco1)C(C#N)=C(N)O2 (configuration not stated)	49.3	-	-	-	-
Cc1ccc2cc(CN(Cc3ccco3)S(=O)(=O)c3c(C)ccc4nsnc34)c(=O)[nH]c2c1	-	-	32	-	-
O=C(N/N=C/c1c(O)n(Cc2ccccc2)c(=O)[nH]c1=O)c1ccccc1O	-	-	35	-	.
CCOC(=O)C(=CNc1ccc(C(F)(F)F)cc1Cl)C(=O)OCC	-	-	36	-	.
CCN(CC)c1ccc(N=Cc2c(O)[nH]c(=O)[nH]c2=O)cc1	-	-	35.0	-	-
CN(C)C(=O)c1cccc(-c2ccc3c(c2)[C@@H]2[C@@H](CCN2C(=O)c2ccccc2F)[C@@H](CO)N3)c1	.	.	.	.	-
CCOC(=O)c1sc(/N=C/N(C)C)c(C(=O)OCC)c1C	-	-	-	-	-
CC(C)C[C@H]1CN([C@@H](Cc2ccc(O)cc2)CN2CCC[C@@H]2CN2C(=S)NC[C@@H]2Cc2ccccc2)C(=S)N1CC1CCCCCC1	-	-	.	.	-
COc1ccc2cc3cc(C(=O)NCCN4CCN(c5ccccc5F)CC4)oc3nc2c1	+	-	34	-	-
CCC(=O)Nc1ccc(-c2nnc(-c3ccccc3)o2)cc1	+	-	-	-	-
CSc1ccc(C2N=C(c3ccccc3)NO2)cc1 (configuration not stated)	-	-	-	-	-
CCc1cccc2c(C(=O)COC(=O)c3ccccc3)c[nH]c12	-	18	-	-	-
Cn1cnc(CCNC(=O)C[C@@H]2CC[C@H]3[C@@H](COC[C@@H](O)CN3C(=O)Nc3ccccc3)O2)c1	.	.	.	.	-
Cc1ccc(CNC(=O)CSCc2ccc(F)cc2)cc1	-	-	-	-	.
COc1ccc2oc(=O)cc(C)c2c1	-	-	-	-	.
COc1ccccc1NC=C1C(=O)OC(C)(C)OC1=O	-	-	47	-	-
C[C@H](CO)N1C[C@H](C)[C@@H](CN(C)C(=O)Nc2cccc3ccccc23)Oc2ccc(NC(=O)C3CC3)cc2C1=O	.	.	.	.	-
COc1cc2c(cc1OC)-c1c3c(cc4c1[C@@H](C2)N(C)CC4)OCO3	-	-	-	-	-
CCc1cccc2c(C(=O)COC(=O)c3cnc(C)cn3)c[nH]c12	-	13	-	.	-
COc1ccc2cc3cc(C(=O)NCCC(C)C)oc3nc2c1	134	-	-	-	-
SMILES	FBA Mtb inh	FadD28 FP inh	GDH-TPI counter	SARS 3CLpro inh	BioA inh
Cc1ccc(C)c(OCC(O)CN2CCC(CN3C(=O)c4cccc5cccc(c45)C3=O)CC2)c1 (configuration not stated)	-	-	-	-	.
Cc1cccc2nc(-c3ccco3)c(Nc3ccccc3)n12	120.8	-	-	-	-
CCOCCCn1c(=NC(=O)c2cccnc2)c(C(=O)OCC)cc2c(=O)n3ccccc3nc21	145	-	-	-	-
Cc1cc(=O)oc2cc3c(cc12)OCO3	+	-	-	-	-
CC(C)NC(=O)N(C)C[C@@H]1Oc2ccc(NC(=O)Nc3cccc4ccccc34)cc2C(=O)N([C@@H](C)CO)C[C@@H]1C	.	.	.	.	-
O=C(N/N=C/c1cccs1)/C(=C/c1ccccc1)NC(=O)c1ccccc1	-	-	42	-	-
CCCNC(=O)N1[C@H](C#N)[C@H](c2ccc(-c3cccnc3)cc2)[C@H]1CO	.	.	.	.	-
CC(C)Nc1oc(-c2cccc3ccccc23)nc1C#N	+	-	-	-	-
C[C@@H]1CN([C@H](C)CO)C(=O)c2cc(NC(=O)Cc3ccccc3)ccc2O[C@@H](C)CCCCO[C@@H]1CN(C)C(=O)C1CCCCC1	.	.	.	.	-
CCCC(=O)Nc1ccc2c(c1)OC[C@@H](C)N(C(=O)C1CCCC1)C[C@@H](C)[C@H](OC)CN(C)C2=O	.	.	.	.	-
CC(=O)c1ccc(Nc2nc(C)cc(C)n2)cc1	-	-	33.3	-	-
O=C(O)Cn1c2ccccc2c2nc3ccccc3nc21	-	-	31.6	.	-
Cc1ccc(S(=O)(=O)Nc2ccc3c(c2)C(=O)N([C@@H](C)CO)C[C@@H](C)[C@@H](CN(C)S(C)(=O)=O)OCCCC[C@@H](C)O3)cc1	.	.	.	.	-
Cc1c(C)c2c(OCC(=O)NC3CC3)cc3c(c2oc1=O)CCC(C)(C)O3	+	-	-	-	-
Cc1ccccc1C(=O)Nc1sc(C)c(C)c1C(=O)c1ccccc1	-	-	-	-	-
O=C(O)c1ccccc1NCc1ccncc1	-	-	-	-	-
C[C@@H]1CCCCO[C@@H](CN(C)Cc2ccc(C(F)(F)F)cc2)[C@@H](C)CN([C@@H](C)CO)C(=O)c2cc(NC(=O)Nc3ccc(F)cc3)ccc2O1	.	.	.	.	-
COc1cc(/C=N\Nc2nc3ccccc3o2)cc(OC)c1OC	-	-	34	-	-
COc1ccc(S(=O)(=O)N(C)C[C@H]2Oc3ccc(NS(=O)(=O)c4ccccc4)cc3C(=O)N([C@H](C)CO)C[C@H]2C)cc1	.	.	.	.	-
N#C[C@H]1[C@H](c2ccccc2)[C@@H](CO)N1C(=O)Cc1ccccc1	.	.	.	.	-
CC(=O)Nc1ccc(S(=O)(=O)C(C#N)c2nc3ccccc3nc2NCCO)cc1 (configuration not stated)	+	-	-	-	-
C[C@H](CO)N1C[C@H](C)[C@H](CN(C)S(=O)(=O)c2cn(C)cn2)Oc2ccc(NC(=O)Cc3ccccc3)cc2C1=O	.	.	.	.	-
COc1cc(/C=C(\C#N)c2nc3ccc(C)cc3[nH]2)cc([N+](=O)[O-])c1O	-	30	-	-	.
N#C/C(=C\c1ccco1)C(=O)NCC1CCCO1 (configuration not stated)	-	-	46	-	-
O=C(Nc1nc2ccccc2[nH]1)c1ccc(S(=O)(=O)N2CCOCC2)cc1	-	-	39	-	.
SMILES	FBA Mtb inh	FadD28 FP inh	GDH-TPI counter	SARS 3CLpro inh	BioA inh
CC(C)NC(=O)Nc1ccc2c(c1)C(=O)N([C@H](C)CO)C[C@H](C)[C@@H](CN(C)C(=O)NC(C)C)OCCCC[C@H](C)O2	.	.	.	.	-
Cc1cc(-n2c(=O)c(C#N)cc3c(=O)n4cccc(C)c4nc32)no1	+	-	-	-	-
C[C@H](CO)N1C[C@H](C)[C@@H](CN(C)C(=O)Nc2ccc(F)cc2)Oc2c(NC(=O)c3cnccn3)cccc2C1=O	.	.	.	.	-
COc1ccc(/C=N/NC(=O)c2ccc3c(c2)OCO3)c(C(=O)O)c1OC	-	-	33	-	-
O=C(NCC1(c2ccccc2)CCCC1)c1ccc(Br)cc1	-	-	-	-	.
Cc1ccc(S(=O)(=O)NN2C(=O)c3ccccc3NC2c2cccc(O)c2)cc1 (configuration not stated)	-	-	-	-	.
